In PubChem BioAssay AID1159580 (chemical genetic matrix, 2015):
Among all 5,500 compounds or so, about 2,000 (36%) were called active. Not shown: some 18% with an inconclusive outcome. Rule as the data show it: active = normalized growth mostly below about 0.91 (no sharp cut-off); inconclusive = no clear call, values can overlap the other calls; inactive = mostly above about 0.92. Some of the results follow.

Test: chemical genetic growth profiling, strain panel (AID 1159580);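 also: tested at 20 µM; growth read once vehicle control cultures reached saturation at 30 °C; 1 = growth at the plate median or of vehicle wells; lower values mean less growth of the strain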
Settings: S. cerevisiae deletion strains, growth OD
[1] = locus YDL101C, strain DUN1, active compounds read low
[2] = locus YHR030C, strain SLT2, active compounds read low

Measured: normalized growth

O=C(O)CCCNCc1cccc2ccccc12
inactive: locus YAL013W, strain DEP1, active compounds read low 1.01 | locus YBR229C, strain ROT2, active compounds read low 1.01 | [1] 0.998 | locus YDR150W, strain NUM1, active compounds read low 0.984 | locus YEL061C, strain CIN8, active compounds read low 1.01 | locus YGR078C, strain PAC10, active compounds read low 1.01 | locus YGR229C, strain SMI1, active compounds read low 1 | [2] 1.02 | locus YHR087W, strain rtc3, active compounds read low 1.01 | locus YJL187C, strain SWE1, active compounds read low 1 | locus YJR043C, strain POL32, active compounds read low 1.01 | locus YJR075W, strain HOC1, active compounds read low 0.974 | locus YKL190W, strain CNB1, active compounds read low 1 | locus YLR039C, strain RIC1, active compounds read low 1 | locus YLR058C, strain SHM2 (second series), active compounds read low 1 | locus YLR085C, strain ARP6, active compounds read low 1.01 | locus YLR262C, strain YPT6, active compounds read low 0.999 | locus YML094W, strain GIM5, active compounds read low 1.07 | locus YMR219W, strain ESC1, active compounds read low 0.992 | locus YMR263W, strain SAP30, active compounds read low 1 | locus YNL153C, strain GIM3, active compounds read low 0.992 | locus YNL298W, strain CLA4 (second series), active compounds read low 1 | locus YNL322C, strain KRE1, active compounds read low 1.01 | locus YNR030W, strain Alg12, active compounds read low 1 | locus YPL055C, strain LGE1, active compounds read low 1.03 | locus YPL241C, strain CIN2, active compounds read low 1.06 | locus YPR135W, strain CTF4, active compounds read low 1.05

N/C(Cc1cccc2ccccc12)=N/OC(=O)c1ccc(Cl)cc1
active: [2] 0.666 | locus YLR113W, strain HOG1, active compounds read low 0.858
inactive: locus YAR019C, strain CDC15, active compounds read low 0.954 | locus YBL105C, strain PKC1, active compounds read low 0.952 | locus YBR135W, strain CKS1, active compounds read low 0.947 | locus YBR136W, strain MEC1, active compounds read low 0.93 | locus YBR160W, strain CDC28, active compounds read low 0.928 | locus YDL017W, strain CDC7, active compounds read low 0.949 | locus YDL028C, strain MPS1, active compounds read low 0.916 | [1] 0.961 | locus YDL108W, strain KIN28, active compounds read low 0.934 | locus YDL132W, strain cdc53, active compounds read low 0.951 | locus YDL214C, strain PRR2, active compounds read low 0.85 | locus YDR052C, strain DBF4, active compounds read low 0.967 | locus YDR054C, strain cdc34, active compounds read low 0.952 | locus YDR226W, strain ADK1, active compounds read low 0.954 | locus YDR477W, strain SNF1, active compounds read low 0.937 | locus YER123W, strain YCK3, active compounds read low 0.878 | locus YER133W, strain GLC7, active compounds read low 0.889 | locus YFL009W, strain cdc4, active compounds read low 0.938 | locus YFL029C, strain CAK1, active compounds read low 0.936 | locus YFR003C, strain YPI1, active compounds read low 0.955 | locus YFR019W, strain FAB1, active compounds read low 0.928 | locus YFR028C, strain CDC14, active compounds read low 0.956 | locus YGR040W, strain KSS1, active compounds read low 0.937 | locus YGR052W, strain FMP48, active compounds read low 0.941 | locus YGR092W, strain DBF2, active compounds read low 0.931 | locus YHR079C, strain IRE1, active compounds read low 0.965 | locus YHR082C, strain KSP1, active compounds read low 0.953 | locus YHR205W, strain SCH9, active compounds read low 0.835 | locus YIL147C, strain SLN1, active compounds read low 0.94 | locus YJL095W, strain BCK1, active compounds read low 0.874 | locus YJL128C, strain PBS2, active compounds read low 0.935 | locus YJL157C, strain FAR1, active compounds read low 0.899 | locus YJR016C, strain ILV3, active compounds read low 0.962 | locus YJR066W, strain TOR1 (second series), active compounds read low 0.879 | locus YJR066W, strain TOR1, active compounds read low 0.847 | locus YKL048C, strain ELM1, active compounds read low 0.967 | locus YKL067W, strain YNK1, active compounds read low 0.846 | locus YKL101W, strain HSL1, active compounds read low 0.939 | locus YKL193C, strain SDS22, active compounds read low 0.978 | locus YKL203C, strain TOR2, active compounds read low 0.969 | locus YLR133W, strain CKI1, active compounds read low 0.876 | locus YLR403W, strain SFP1, active compounds read low 0.919 | locus YML070W, strain DAK1, active compounds read low 0.892 | locus YMR001C, strain CDC5, active compounds read low 0.963 | locus YMR205C, strain PFK2 (second series), active compounds read low 0.872 | locus YMR277W, strain FCP1, active compounds read low 0.925 | locus YNL006W, strain LST8, active compounds read low 0.977 | locus YNL020C, strain ARK1, active compounds read low 0.909 | locus YNL161W, strain CBK1, active compounds read low 0.963 | locus YNL183C, strain NPR1, active compounds read low 0.92 | locus YNL207W, strain RIO2, active compounds read low 0.932 | locus YNL222W, strain SSU72, active compounds read low 0.95 | locus YNL307C, strain MCK1 (second series), active compounds read low 0.941 | locus YOL078W, strain AVO1, active compounds read low 0.943 | locus YOL136C, strain PFK27, active compounds read low 0.927 | locus YOR061W, strain CKA2, active compounds read low 0.892 | locus YOR119C, strain RIO1, active compounds read low 0.917 | locus YOR231W, strain MKK1, active compounds read low 0.926 | locus YOR329C, strain SCD5, active compounds read low 0.968 | locus YPL031C, strain PHO85, active compounds read low 0.915 | locus YPL153C, strain RAD53, active compounds read low 0.927 | locus YPL204W, strain HRR25, active compounds read low 0.922 | locus YPL209C, strain IPL1, active compounds read low 0.964 | locus YPL256C, strain CLN2, active compounds read low 0.888 | locus YPR025C, strain CCL1, active compounds read low 0.947 | locus YPR106W, strain ISR1, active compounds read low 0.986 | locus YPR111W, strain DBF20, active compounds read low 0.916 | strain NNK1, active compounds read low 0.948 | strain TSCII, active compounds read low 0.926
